Assay results from PubChem BioAssay (NCATS).
Several values for one entry are separate records, joined by “and”; a condition that tells them apart may be missing. Equal entries are not always repeated. Records with an inconclusive call do not appear. Some compounds were tested as several samples or in several runs, with calls that do not always agree. Activity calls are given as the source filed them. The call rests on the fitted dose curve; in most records, active means well fitted curve in the direction sought with a large enough effect; inconclusive means small, poorly fitted or top-dose-only effect, or another doubt; inactive means no such curve, though single readings can be large; an effect the other way counts as inactive or inconclusive.

Assays:
[1] = Quantitative High-Throughput drug screen in 47 multiple myeloma cell lines against the NCATS MIPE library collection: JIM1_ECACC cell viability assay (AID 1918964)
How it was run: (§1)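 Steps: seed 500 cells per well; pin-transfer MIPE 4.0 library; incubate 48 h at 37C, 5% CO2, humidified; add CellTiter-Glo, 5 min room temperature; read luminescence.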

[2] = Quantitative High-Throughput drug screen in 47 multiple myeloma cell lines against the NCATS MIPE library collection: H1112_PLB cell viability assay (AID 1918967; further: nearly all actives have a fitted effect of over 30% in size; further: potency means the concentration at half of the fitted maximal effect)
How it was run: as §1

[3] = Quantitative High-Throughput drug screen in 47 multiple myeloma cell lines against the NCATS MIPE library collection: Karpas25_ECACC cell viability assay (AID 1918968; further: nearly all actives have a fitted effect of over 35% in size; further: potency means the concentration at half of the fitted maximal effect)
How it was run: as §1

[4] = Quantitative High-Throughput drug screen in 47 multiple myeloma cell lines against the NCATS MIPE library collection: KMS12BM_JCRB cell viability assay (AID 1918971); further: nearly all actives have a fitted effect of over 35% in size; further: potency means the concentration at half of the fitted maximal effect
How it was run: (§2)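 qHTS of the MIPE 4.0 collection: 500 myeloma cells/well, 48 h drug exposure at 37C in 5% CO2, then CellTiter-Glo for 5 min at room temperature before luminescence reading.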

[5] = Quantitative High-Throughput drug screen in 47 multiple myeloma cell lines against the NCATS MIPE library collection: KMS12PE_JCRB cell viability assay (AID 1918972); further: nearly all actives have a fitted effect of over 30% in size; further: potency means the concentration at half of the fitted maximal effect
How it was run: (§3)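 Myeloma cell lines, 500 cells per well, exposed to MIPE 4.0 library compounds for 48 h at 37C, 5% CO2. Viability from ATP by CellTiter-Glo luminescence; normalised to DMSO (100%) and media-only (0%) wells.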

[6] = Quantitative High-Throughput drug screen in 47 multiple myeloma cell lines against the NCATS MIPE library collection: KMS21BM_JCRB cell viability assay (AID 1918974); settings: ATP luminescence, 48 h; viability: at 45.8 µM (top of the series) unless noted; further: potency means the concentration at half of the fitted maximal effect
How it was run: as §1

[7] = Quantitative High-Throughput drug screen in 47 multiple myeloma cell lines against the NCATS MIPE library collection: KMS26_JCRB cell viability assay (AID 1918975); further: nearly all actives have a fitted effect of over 45% in size; further: potency means the concentration at half of the fitted maximal effect
How it was run: as §2

[8] = Quantitative High-Throughput drug screen in 47 multiple myeloma cell lines against the NCATS MIPE library collection: MOLP8_DSMZ cell viability assay (AID 1918977); further: nearly all actives have a fitted effect of over 45% in size; further: potency means the concentration at half of the fitted maximal effect
How it was run: (§4)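 500 cells/well per myeloma line exposed to pinned MIPE 4.0 compounds for 48 h at 37 °C, 5% CO2. Viability read as ATP by CellTiter-Glo luminescence, normalised to DMSO-only (100%) and media-only (0%) wells.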

[9] = Quantitative High-Throughput drug screen in 47 multiple myeloma cell lines against the NCATS MIPE library collection: NCIH929_DSMZ cell viability assay (AID 1918978); further: nearly all actives have a fitted effect of over 35% in size; further: potency means the concentration at half of the fitted maximal effect
How it was run: as §4

[10] = Quantitative High-Throughput drug screen in 47 multiple myeloma cell lines against the NCATS MIPE library collection: OCIMY1_PLB cell viability assay (AID 1918979); further: nearly all actives have a fitted effect of over 35% in size; further: potency means the concentration at half of the fitted maximal effect
How it was run: as §4

[11] = Quantitative High-Throughput drug screen in 47 multiple myeloma cell lines against the NCATS MIPE library collection: MM1S_ATCC cell viability assay (AID 1918980); further: nearly all actives have a fitted effect of over 45% in size; further: potency means the concentration at half of the fitted maximal effect
How it was run: as §4

[12] = Quantitative High-Throughput drug screen in 47 multiple myeloma cell lines against the NCATS MIPE library collection: MM1R_ATCC cell viability assay (AID 1918981); further: nearly all actives have a fitted effect of over 35% in size; further: potency means the concentration at half of the fitted maximal effect
How it was run: as §4

[13] = Quantitative High-Throughput drug screen in 47 multiple myeloma cell lines against the NCATS MIPE library collection: LP1_DSMZ cell viability assay (AID 1918982); further: nearly all actives have a fitted effect of over 35% in size; further: potency means the concentration at half of the fitted maximal effect
How it was run: as §4

[14] = Quantitative High-Throughput drug screen in 47 multiple myeloma cell lines against the NCATS MIPE library collection: KMS28PE_JCRB cell viability assay (AID 1918983); further: nearly all actives have a fitted effect of over 35% in size; further: potency means the concentration at half of the fitted maximal effect
How it was run: as §4

[15] = Quantitative High-Throughput drug screen in 47 multiple myeloma cell lines against the NCATS MIPE library collection: KMS27_JCRB cell viability assay (AID 1918970); further: nearly all actives have a fitted effect of over 30% in size; further: potency means the concentration at half of the fitted maximal effect
How it was run: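 Luminescent ATP read-out (CellTiter-Glo, 5 min at room temperature) after 48 h compound exposure of 500 KMS27_JCRB cells per well; DMSO wells define full viability and media-only wells zero.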

[16] = Quantitative High-Throughput drug screen in 47 multiple myeloma cell lines against the NCATS MIPE library collection: INA6_PLB cell viability assay (AID 1918965; further: nearly all actives have a fitted effect of over 55% in size; further: potency means the concentration at half of the fitted maximal effect)
How it was run: as §3

[17] = Quantitative High-Throughput drug screen in 47 multiple myeloma cell lines against the NCATS MIPE library collection: L363_DSMZ cell viability assay (AID 1918984); further: potency means the concentration at half of the fitted maximal effect; nearly all actives have a fitted effect of over 40% in size
How it was run: as §4

[18] = Quantitative High-Throughput drug screen in 47 multiple myeloma cell lines against the NCATS MIPE library collection: KMS20_JCRB cell viability assay (AID 1918973); further: nearly all actives have a fitted effect of over 45% in size
How it was run: as §1

[19] = Quantitative High-Throughput drug screen in 47 multiple myeloma cell lines against the NCATS MIPE library collection: MMM1_PLB cell viability assay (AID 1918976)
How it was run: as §4

Measured: Potency

Oc1ccc(C2CNCCc3c2cc(O)c(O)c3Cl)cc1 (stereo not given)
inactive: [1] | [2] | [4] | [5] | [8] | [10] | [12] | [13] | [14]
active: [3] 5.9 µM | [6] 18700 nM | [7] 1.32 µM | [9] 16.6 µM | [11] 3.32 µM

Cc1oncc1C(=O)Nc1ccc(C(F)(F)F)cc1
inactive: [1] | [15] | [5] | [7] | [12]
active: [2] 14.8 µM | [9] 18.7 µM | [11] 14.8 µM | [13] 10.5 µM

O=C(c1cc(Cc2n[nH]c(=O)c3ccccc23)ccc1F)N1CCN(C(=O)C2CC2)CC1
inactive: [1] | [4] | [8]
active: [11] 23.5 µM

C#Cc1cccc(Nc2ncnc3cc(OCCOC)c(OCCOC)cc23)c1
active: [16] 18.7 µM | [15] 5.26 µM | [4] 20.9 µM | [5] 2.09 µM | [9] 7.43 µM | [11] 9.35 µM | [17] 1.48 µM
inactive: [10]

C1COC(NC(C2CC2)C2CC2)=N1
active: [16] 9.35 µM
inactive: [2] | [7] | [9] | [11] | [13] | [14]

CCC(C)N(C)C(=O)c1cc2ccccc2c(-c2ccccc2Cl)n1 (stereo not given)
inactive: [16] | [2] | [18] | [8] | [9] | [10] | [12] | [13] | [14]
active: [15] 16.6 µM | [11] 23.5 µM

CC(C=CC1=C(C)CCCC1(C)C)=CC=CC(C)=CC(=O)O
inactive and 9.35 µM (active): [14]
active: [16] 14.8 µM and 5.9 µM | [2] 14.8 µM and 11.8 µM | [3] 16.6 µM and 18.7 µM | [15] 3.72 µM | [9] 18.7 µM and 6.62 µM | [11] 0.526 µM | [12] 14.8 µM
inactive: [7] | [10] | [13]

COc1ccc(-c2ccc3c(N4CCOC[C@H]4C)nc(N4CCOC[C@H]4C)nc3n2)cc1CO
active: [16] 0.0372 µM | [3] 0.0166 µM | [5] 0.059 µM | [6] 66.2 nM | [7] 4.69 µM | [11] 0.0526 µM | [12] 0.0743 µM | [14] 0.0235 µM

CCC(=O)N[C@H]1CC[C@H](C(=O)N(C)c2ccc(-c3nc4ccccc4o3)cc2)C1
active: [16] 14.8 µM | [2] 11.8 µM | [3] 7.43 µM | [15] 20.9 µM | [5] 4.69 µM | [9] 2.96 µM | [11] 5.26 µM | [12] 3.72 µM | [14] 18.7 µM | [17] 16.6 µM

CCC(C)n1ncn(-c2ccc(N3CCN(c4ccc(OC[C@H]5CO[C@](Cn6cncn6)(c6ccc(Cl)cc6Cl)O5)cc4)CC3)cc2)c1=O (stereo not given in full)
inactive: [16] | [2] | [3] | [9] | [11]
active: [19] 2.96 µM | [10] 4.18 µM | [14] 14.8 µM

COc1ccc(-c2c(-c3ccc(O)cc3O)n[nH]c2C)cc1
inactive: [10] | [11] | [14]
active: [16] 38.2 µM | [3] 27 µM | [4] 27 µM | [19] 42.9 µM | [9] 19.1 µM | [12] 38.2 µM

CCCn1c(=O)c2[nH]c(C34CC5CC3C[C@@H](C5)C4)nc2n(CCC)c1=O
inactive: [16] | [2] | [3] | [9] | [10]
active: [19] 18.7 µM | [12] 11.8 µM | [13] 11.8 µM | [14] 20.9 µM

CCN(CC)CCCC(C)Nc1nc(C)cc(Nc2ccc3nc(C)cc(N)c3c2)n1 (stereo not given)
inactive: [2] | [13] | [14]
active: [16] 10.5 µM | [15] 10.5 µM | [9] 16.6 µM

COc1ccc2c3n(c(=NC(=O)c4cccnc4)nc2c1OC)CCN3
active: [16] 23.5 µM | [2] 4.69 µM | [3] 5.9 µM | [15] 11.8 µM | [7] 11.8 µM | [19] 4.69 µM | [8] 2.64 µM | [9] 1.87 µM | [11] 2.64 µM | [12] 5.9 µM | [14] 5.9 µM
inactive: [4]

Fc1ccc(Cl)cc1-c1nc(Nc2ccncc2)c2nccnc2n1
inactive: [2] | [15] | [11]
active: [16] 16.6 µM | [5] 0.469 µM | [9] 16.6 µM

Cn1cnc2c(F)c(Nc3ccc(Br)cc3Cl)c(C(=O)NOCCO)cc21
inactive: [10]
active: [16] 0.526 µM | [2] 0.662 µM | [3] 16.6 µM | [15] 0.469 µM | [5] 3.32 µM | [6] 105 nM | [7] 7.43 µM | [9] 0.105 µM | [11] 7.43 µM | [12] 18.7 µM | [14] 9.35 µM | [17] 0.833 µM
